The panel holds about 83,000 compounds, 20% with a hit somewhere; the sample as a whole holds those more often.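 For each line, cells grew in 96-well plates with the test compound present at a single concentration for 48 hours.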 Unmarked numbers belong to inactive results. Calls of active or inactive are those of the source. Rule for the calls: active = growth percent below 10; inactive = the rest.
Experiments:
Assay in all cases: NCI-60 one-dose screen, 48 h (100 = growth as untreated, 0 = no growth, -100 = all killed)
Details in all cases: 10 µM unless noted
DU-145 prostate = tested on: DU-145 prostate
K-562 leukemia = tested on: K-562 leukemia
MALME-3M melanoma = tested on: MALME-3M melanoma
MDA-MB-231 breast = tested on: MDA-MB-231 breast
RXF 393 renal = tested on: RXF 393 renal
SF-268 CNS = tested on: SF-268 CNS
SF-295 CNS = tested on: SF-295 CNS
SF-539 CNS = tested on: SF-539 CNS
HCT-15 colon = tested on: HCT-15 colon
HT29 colon = tested on: HT29 colon
SNB-75 CNS = tested on: SNB-75 CNS
SNB-19 CNS = tested on: SNB-19 CNS
PC-3 prostate = tested on: PC-3 prostate
SK-MEL-5 melanoma = tested on: SK-MEL-5 melanoma
LOX IMVI melanoma = tested on: LOX IMVI melanoma
UACC-257 melanoma = tested on: UACC-257 melanoma
M14 melanoma = tested on: M14 melanoma
U251 CNS = tested on: U251 CNS
UACC-62 melanoma = tested on: UACC-62 melanoma
SK-MEL-28 melanoma = tested on: SK-MEL-28 melanoma

Nc1c(C(=O)Nc2c(Cl)cccc2Cl)sc2nc3c(cc12)CCCC3
growth (DU-145 prostate): 88.4% | growth (K-562 leukemia): 14.8% | growth (MALME-3M melanoma): 59.2% | growth (MDA-MB-231 breast): 82.5% | growth (RXF 393 renal): 87.9% | growth (SF-268 CNS): 80.9% | growth (SF-295 CNS): 75.8% | growth (SF-539 CNS): 75.8% | growth (HCT-15 colon): 41.9% | growth (HT29 colon): 43.3% | growth (SNB-75 CNS): 71.6% | growth (SNB-19 CNS): 82.8% | growth (PC-3 prostate): 80% | growth (SK-MEL-5 melanoma): 83.1% | growth (LOX IMVI melanoma): 59.4%

[B-][N+](CC)(CC)c1ccccc1
growth (DU-145 prostate): 106% | growth (K-562 leukemia): 105% | growth (MALME-3M melanoma): 98.1% | growth (MDA-MB-231 breast): 119% | growth (RXF 393 renal): 115% | growth (SF-268 CNS): 103% | growth (SF-539 CNS): 97% | growth (UACC-257 melanoma): 105% | growth (M14 melanoma): 88.6% | growth (HCT-15 colon): 100% | growth (HT29 colon): 107% | growth (SNB-75 CNS): 84.1% | growth (SNB-19 CNS): 105% | growth (U251 CNS): 99% | growth (PC-3 prostate): 99.4% | growth (SK-MEL-5 melanoma): 104% | growth (UACC-62 melanoma): 111% | growth (LOX IMVI melanoma): 109% | growth (SK-MEL-28 melanoma): 99.7%

COc1cccc(-c2nn(-c3ccccc3)cc2-c2ccnc(NCCNS(=O)(=O)c3cccc(F)c3)c2)c1
growth (DU-145 prostate): 58% | growth (K-562 leukemia): 11.9% | growth (MALME-3M melanoma): 78.2% | growth (MDA-MB-231 breast): 9.24% (active) | growth (RXF 393 renal): 44.1% | growth (SF-268 CNS): 48.1% | growth (SF-295 CNS): 13.2% | growth (SF-539 CNS): 52.3% | growth (M14 melanoma): 27.2% | growth (HCT-15 colon): 24.3% | growth (HT29 colon): 16.9% | growth (SNB-75 CNS): 70.6% | growth (SNB-19 CNS): 37.2% | growth (PC-3 prostate): 19.1% | growth (SK-MEL-5 melanoma): 26.7% | growth (LOX IMVI melanoma): 38.3%

COC(=O)[C@]12CC[C@@H](C)[C@H](C)[C@@H]1C1=CC(=O)[C@@H]3[C@@]4(C)C[C@@H](O)[C@H](O)[C@@]5(C)COC(=C45)C[C@@]3(C)[C@]1(C)CC2
growth (DU-145 prostate): 92.7% | growth (K-562 leukemia): 14.2% | growth (MALME-3M melanoma): 68% | growth (MDA-MB-231 breast): 45.8% | growth (RXF 393 renal): 63.1% | growth (SF-268 CNS): 80.8% | growth (SF-295 CNS): 61.3% | growth (SF-539 CNS): 54.1% | growth (M14 melanoma): 27.4% | growth (HCT-15 colon): 26.5% | growth (HT29 colon): 27.4% | growth (SNB-75 CNS): 32.8% | growth (SNB-19 CNS): 60.8% | growth (PC-3 prostate): 49.2% | growth (SK-MEL-5 melanoma): 41.3% | growth (LOX IMVI melanoma): 57%

O=S(=O)(NCCCNc1cc(-c2cn(-c3ccccc3)nc2-c2cccc(O)c2)ccn1)c1ccc(F)cc1
growth (DU-145 prostate): 59.5% | growth (K-562 leukemia): 3% (active) | growth (MALME-3M melanoma): 35.9% | growth (MDA-MB-231 breast): -0.971% (active) | growth (RXF 393 renal): 39.7% | growth (SF-268 CNS): 44.5% | growth (SF-295 CNS): 5.71% (active) | growth (SF-539 CNS): 38.8% | growth (HCT-15 colon): 6.54% (active) | growth (HT29 colon): 0.761% (active) | growth (SNB-75 CNS): 46.3% | growth (SNB-19 CNS): 57.4% | growth (U251 CNS): 31.3% | growth (PC-3 prostate): 23% | growth (SK-MEL-5 melanoma): 31.4% | growth (LOX IMVI melanoma): 18.9%

C/C(=N\Nc1cc(C)c2ccccc2n1)c1ccccn1
growth (DU-145 prostate): 18.3% | growth (K-562 leukemia): -41.4% (active) | growth (MALME-3M melanoma): -77.9% (active) | growth (MDA-MB-231 breast): -28.7% (active) | growth (RXF 393 renal): -77.4% (active) | growth (SF-268 CNS): -6.64% (active) | growth (SF-539 CNS): -53.8% (active) | growth (UACC-257 melanoma): -62.1% (active) | growth (M14 melanoma): -81.4% (active) | growth (HCT-15 colon): 21% | growth (HT29 colon): -90.8% (active) | growth (SNB-75 CNS): 31.5% | growth (SNB-19 CNS): 19.9% | growth (U251 CNS): -86.5% (active) | growth (PC-3 prostate): 15.9% | growth (SK-MEL-5 melanoma): -72.1% (active) | growth (UACC-62 melanoma): -52% (active) | growth (LOX IMVI melanoma): -78.5% (active) | growth (SK-MEL-28 melanoma): -93.7% (active)

O=C1CCN2C(=O)Nc3ccccc3C2C1 (configuration not stated)
growth (DU-145 prostate): 112% | growth (K-562 leukemia): 101% | growth (MALME-3M melanoma): 87.4% | growth (MDA-MB-231 breast): 93.5% | growth (RXF 393 renal): 112% | growth (SF-268 CNS): 110% | growth (SF-295 CNS): 97.5% | growth (SF-539 CNS): 95.5% | growth (HCT-15 colon): 99% | growth (HT29 colon): 104% | growth (SNB-75 CNS): 83.4% | growth (SNB-19 CNS): 92% | growth (U251 CNS): 104% | growth (PC-3 prostate): 95.2% | growth (SK-MEL-5 melanoma): 103% | growth (LOX IMVI melanoma): 106%

Cc1cc(Nc2ccc(F)cc2)nc(N2CCN(c3ccnc4cc(Cl)ccc34)CC2)n1
growth (DU-145 prostate): 35% | growth (K-562 leukemia): 6.26% (active) | growth (MALME-3M melanoma): 12.7% | growth (MDA-MB-231 breast): 37.9% | growth (RXF 393 renal): 38.9% | growth (SF-268 CNS): 36.2% | growth (SF-539 CNS): 14% | growth (UACC-257 melanoma): 38.3% | growth (M14 melanoma): 12.9% | growth (HCT-15 colon): 9.8% (active) | growth (HT29 colon): 1.42% (active) | growth (SNB-75 CNS): 14.6% | growth (SNB-19 CNS): 43.9% | growth (U251 CNS): 26.4% | growth (PC-3 prostate): 11.1% | growth (SK-MEL-5 melanoma): 14.1% | growth (UACC-62 melanoma): 21.5% | growth (LOX IMVI melanoma): 13.1% | growth (SK-MEL-28 melanoma): 16.7%

COC(=O)CCCCCn1c2ccccc2c2c3c(c4c5ccccc5[nH]c4c21)C(=O)N(O)C3=O
growth (DU-145 prostate): 80.6% | growth (K-562 leukemia): 23.8% | growth (MALME-3M melanoma): 96% | growth (MDA-MB-231 breast): 41.8% | growth (RXF 393 renal): 64.9% | growth (SF-268 CNS): 45.6% | growth (SF-295 CNS): 59.6% | growth (SF-539 CNS): 25.3% | growth (M14 melanoma): 39.5% | growth (HCT-15 colon): 44.1% | growth (HT29 colon): 24% | growth (SNB-75 CNS): 92% | growth (SNB-19 CNS): 29.9% | growth (U251 CNS): 10.2% | growth (PC-3 prostate): 34.3% | growth (LOX IMVI melanoma): -65% (active)
